Experimental data from PubChem BioAssay AID743325 (National Center for Advancing Translational Sciences (NCATS), 2014).
Active and inactive are the calls of the source. Calls come from the whole dose curve.

experiment: qHTS profiling of Chloroquine Analogs as inhibitors of Plasmodium falciparum (3D7) proliferation; settings: activity change, negative = inhibition: at 28.7 µM (top of the series) unless noted
Text: Plasmodium falciparum is a virulent malarial parasite that kills 1-2 million people worldwide each year. Transmitted by mosquitoes, the sporozoite form of the parasite enters the blood stream to infect hepatocytes, where they become merozoites that infect red blood cells (erythrocytes). Within erythrocytes, merozoites begin a […] cycle of growth and division, after which the parasite is released to infect new red blood cells. Gametocytes, which form within erythrocytes as well, circulate in the bloodstream and are ingested by the mosquito, thereby completing the life cycle. To profile malarial isolates for differential chemical responses and to identify inhibitors of malarial growth, an assay that measures P. falciparum growth and replication within erythrocytes was employed. This assay uses a DNA binding fluorescent dye (SYBR Green) to detect parasite DNA following cell lysis. Because mature erythrocytes lack DNA, only Plasmodium-derived DNA is detected.
The SYBR Green viability assay was adapted from a method described previously (Plouffe et al., 2008). For screening 3 ul culture medium was dispensed into 1536 well black clear bottom plates (Aurora Biotechnologies) using a Multidrop Combi (Thermo Fisher Scientific Inc.), 23 nL compounds in DMSO were added by a pin tool (Kalypsys), and 5 ul of erythrocytes infected with P. falciparum (0.3% parasitemia, 2.5% hematocrit final concentration) were added. The plates were incubated at 37 C in a humidified incubator in 5% CO2 for 72 h, and 2 ul lysis buffer (20 mM Tris HCl, 10 mM EDTA, 0.16% saponin, 1.6% triton X, 10X SYBR Green I supplied as 10,000X […] by Invitrogen) was added to each well. The plates were mixed for 25 sec with gentle shaking and incubated overnight at room temperature in the dark. The following morning, fluorescence intensity at 485(14) nm excitation and 535(25) nm emission wavelengths was measured on an EnVision (Perkin Elmer) plate reader. Plate reads were normalized relative to the control inhibitor (0.29 uM artemisinin) and vehicle (DMSO) wells present on each plate and then corrected by an algorithm using vehicle-only control plates at the beginning and end of the compound plate stack.

SMILES	Potency	activity change, negative = inhibition
Cn1cncc1[C@@](N)(c1ccc(Cl)cc1)c1ccc2c(c1)c(-c1cccc(Cl)c1)cc(=O)n2C	1680 nM (active)	
COc1ccc(CCN(C)CCCC(C#N)(c2ccc(OC)c(OC)c2)C(C)C)cc1OC (configuration not stated)	inactive	
CC1=CC(=O)c2ccccc2C1=O	inactive	
O=C1C(=O)c2ccccc2C(O)=C1C1CCC(c2ccc(Cl)cc2)CC1 (configuration not stated)	0.7 nM (active)	
O=C(O)c1cn(C2CC2)c2cc(N3CCNCC3)c(F)cc2c1=O	inactive	
CC(=O)N(O)CCCP(=O)(O)O	266 nM (active)	
CN1C[C@H](C(=O)N[C@]2(C)O[C@@]3(O)[C@@H]4CCCN4C(=O)[C@H](Cc4ccccc4)N3C2=O)C[C@@H]2c3cccc4[nH]cc(c34)C[C@H]21	530 nM (active)	
O=CN(O)CCCP(=O)(O)O	530 nM (active)	
COc1cc2c(cc1C(F)(F)F)N(C(=O)Nc1cc(F)cc(-c3cccnc3)c1)CC2	3760 nM (active)	
C=C[C@@H]1CN2CCC1C[C@@H]2C(O)c1ccnc2ccc(OC)cc12 (some centres not stated)		-97.6%
OB1OCc2cc(F)ccc21	inactive	
CCN(CC)CCCC(C)Nc1ccnc2cc(Cl)ccc12 (configuration not stated)		-99%
Cc1oncc1C(=O)Nc1ccc(C(F)(F)F)cc1	inactive	
Cc1cccc(C)c1OCC(=O)N[C@@H](Cc1ccccc1)[C@@H](O)C[C@H](Cc1ccccc1)NC(=O)[C@H](C(C)C)N1CCCNC1=O		-99.8%
CCCCN(CCCC)CC(O)c1cc(Cl)cc2c1-c1ccc(Cl)cc1C2=Cc1ccc(Cl)cc1 (configuration not stated)		-97.1%
C[C@H]1Cc2c([nH]c3cc(Cl)c(F)cc23)[C@@]2(N1)C(=O)Nc1ccc(Cl)cc12		-101%
O=C(Nc1ccc(Cl)cc1)Nc1ccc(Cl)c(Cl)c1		-102%
COc1ccc2nc3cc(Cl)ccc3c(Nc3cc(CN4CCCC4)c(O)c(CN4CCCC4)c3)c2n1		-101%
CC(C)(C)c1cc(O)c(CN)c(C(C)(C)C)c1	168 nM (active)	

SMILES	Potency	activity change, negative = inhibition
COc1cccc(CCc2ccccc2OCC(CN(C)C)OC(=O)CCC(=O)O)c1 (configuration not stated)	2980 nM (active)	
CN1CCN(CCCN2c3ccccc3Sc3ccc(S(=O)(=O)N(C)C)cc32)CC1	716 nM (active)	
CC[C@H]1OC(=O)[C@H](C)[C@@H](O[C@H]2C[C@@](C)(OC)[C@@H](O)[C@H](C)O2)[C@H](C)[C@@H](O[C@@H]2O[C@H](C)C[C@H](N(C)C)[C@@H]2O)[C@](C)(O)C[C@@H](C)CN(C)[C@H](C)[C@@H](O)[C@]1(C)O	9430 nM (active)	
Clc1ccc(COC(Cn2ccnc2)c2ccc(Cl)cc2Cl)c(Cl)c1 (configuration not stated)		-97.6% [at 14.2 µM]
CCN(CC)CCOCCOC(=O)C(CC)(CC)c1ccccc1	inactive	
COCC(=O)O[C@]1(CCN(C)CCCc2nc3ccccc3[nH]2)CCc2cc(F)ccc2[C@@H]1C(C)C		-102%
COc1cc(C=CC(=O)CC(=O)C=Cc2ccc(O)c(OC)c2)ccc1O	8410 nM (active)	
Cc1cccc(C)c1OCC(N)C(C)C (configuration not stated)		-97.7%
CO[C@H]1O[C@@H]2O[C@@]3(C)CC[C@@H]4[C@@H](C)CC[C@@H]([C@H]1C)[C@@]24OO3	inactive	
C[C@H]1[C@@H](OC(=O)CCC(=O)O)O[C@@H]2OC3(C)CC[C@H]4[C@H](C)CC[C@@H]1[C@@]24OO3		-101%
C[C@@H]1CC[C@H]2[C@@H](C)C(=O)O[C@@H]3OC4(C)CC[C@@H]1C32OO4 (some centres not stated)		-99.4% [at 57.5 µM]
C[C@H]1c2cccc(O)c2C(O)=C2C(=O)[C@]3(O)C(O)=C(C(N)=O)C(=O)[C@@H](N(C)C)[C@@H]3[C@@H](O)[C@@H]21	8410 nM (active)	
CC(C)N=C(N)N=C(N)Nc1ccc(Cl)cc1	26.6 nM (active)	
CN(C)c1ccc2nc3ccc(=[N+](C)C)cc-3sc2c1	4.3 nM (active)	
COc1ncnc(NS(=O)(=O)c2ccc(N)cc2)c1OC	1500 nM (active)	
C[C@H]1[C@@H](CCC(=O)Nc2ccc(F)cc2)O[C@@H]2O[C@]3(C)CC[C@@H]4[C@H](C)CC[C@@H]1[C@@]24OO3		-100%
CCc1nc(N)nc(N)c1-c1ccc(Cl)cc1		-98.9%
CSc1cccc(NC(=O)CC[C@H]2O[C@@H]3O[C@]4(C)CC[C@H]5[C@H](C)CC[C@@H]([C@@H]2C)[C@@]35OO4)c1	21.1 nM (active)	
